# Measurements published in the supplement of paper PMC8728848.
# The entries come from a sample that favours the strongest signals as a whole.
# B1: LICBM33A (Lactococcus lactis), Q9CE94 (protein)
# chain: MKKLLTGLLVAAGLLSVSLLIKTDTVSAHGYVQSPPARGYQGQLDSQSLGWTAAFNIYGNVISNPQSLEAPKGFPECGPADGRIASANGGLGQIGDFVLDNQTSSRWKKTSISTGSNIFTWKYTAPHKTTKWHYYMTKTGWDQNAPLKHSELELIGTINHDGSPATNNLSHTINIPTDRSGYHIVLAVWDVADTSNAFYNVIDINVNNKNASSQVFGPFL
# Legend:
# Experiment in all cases: glycan array binding signal (z-score within array); higher = stronger binding
# Details in all cases: glycan notation: IUPAC condensed, linker removed
# [1] = biological target: Glc(b1-4)Glc
# Outline: (§1)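 Glycan array binding is given as a within-array Z-score, which can be read as non-binding when negative. The arrays, 3228 of them, came from the Consortium for Functional Glycomics database and were retained only where the protein sequence was available. Z-scores were averaged across arrays of the same protein sequence at different concentrations or buffers and across linkers.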
# [2] = biological target: GlcNAc(a1-4)Gal(b1-4)GlcNAc(b1-3)Gal(b1-4)GlcNAc
# Outline: as §1
# [3] = biological target: GlcNAc(a1-4)Gal(b1-4)GlcNAc(b1-3)Gal(b1-4)GlcNAc(b1-3)Gal(b1-4)GlcNAc
# Outline: as §1
# [4] = biological target: GlcNAc(b1-3)Gal(b1-4)GlcNAc(b1-3)Gal(b1-4)GlcNAc(b1-2)Man(a1-3)[GlcNAc(b1-3)Gal(b1-4)GlcNAc(b1-3)Gal(b1-4)GlcNAc(b1-2)Man(a1-6)]Man(b1-4)GlcNAc(b1-4)[Fuc(a1-6)]GlcNAc
# Outline: as §1
# [5] = biological target: GlcNAc(b1-3)Gal(b1-4)GlcNAc(b1-3)Gal(b1-4)GlcNAc(b1-3)Gal(b1-4)GlcNAc(b1-3)Gal(b1-4)GlcNAc(b1-2)Man(a1-3)[GlcNAc(b1-3)Gal(b1-4)GlcNAc(b1-3)Gal(b1-4)GlcNAc(b1-3)Gal(b1-4)GlcNAc(b1-3)Gal(b1-4)GlcNAc(b1-2)Man(a1-6)]Man(b1-4)GlcNAc(b1-4)GlcNAc
# Outline: as §1
# [6] = biological target: GlcNAc(b1-3)Man
# Outline: as §1
# [7] = biological target: GlcNAc(b1-6)Gal(b1-4)GlcNAc
# Outline: as §1
# [8] = biological target: Kdn(a2-3)Gal(b1-4)Glc
# Outline: as §1
# [9] = biological target: Kdn(a2-3)Gal(b1-4)GlcNAc
# Outline: as §1
# [10] = biological target: Man(a1-3)[Man(a1-6)]Man(b1-4)GlcNAc(b1-4)GlcNAc
# Outline: as §1
# [11] = biological target: Man(b1-4)GlcNAc
# Outline: as §1
# [12] = biological target: Neu5Ac(a2-3)Gal
# Outline: as §1
# [13] = biological target: Neu5Ac(a2-3)Gal(b1-3)[Fuc(a1-4)]GlcNAc
# Outline: as §1
# [14] = biological target: Neu5Ac(a2-3)Gal(b1-3)[Fuc(a1-4)]GlcNAc(b1-3)Gal(b1-3)[Fuc(a1-4)]GlcNAc
# Outline: as §1
# [15] = biological target: Neu5Ac(a2-3)Gal(b1-3)[GlcNAc(b1-6)]GalNAc
# Outline: as §1
# [16] = biological target: Neu5Ac(a2-3)Gal(b1-4)GlcNAc
# Outline: as §1
# [17] = biological target: Neu5Ac(a2-3)Gal(b1-4)GlcNAc(b1-6)[Neu5Ac(a2-3)Gal(b1-3)]GalNAc
# Outline: as §1
# [18] = biological target: Neu5Ac(a2-6)Gal(b1-4)GlcNAc(b1-2)Man(a1-3)[Neu5Ac(a2-6)Gal(b1-4)GlcNAc(b1-2)Man(a1-6)]Man(b1-4)GlcNAc(b1-4)[Fuc(a1-6)]GlcNAc
# Outline: as §1
# [19] = biological target: Neu5Ac(a2-6)Gal(b1-4)GlcNAc(b1-2)Man(a1-6)[GlcNAc(b1-2)Man(a1-3)]Man(b1-4)GlcNAc(b1-4)GlcNAc
# Outline: as §1
# [20] = biological target: Neu5Ac(a2-6)Gal(b1-4)GlcNAc(b1-3)Gal(b1-4)GlcNAc(b1-2)Man(a1-3)[Neu5Ac(a2-6)Gal(b1-4)GlcNAc(b1-3)Gal(b1-4)GlcNAc(b1-2)Man(a1-6)]GalNAc
# Outline: as §1
# [21] = biological target: Neu5Ac(a2-6)Gal(b1-4)GlcNAc(b1-3)Gal(b1-4)GlcNAc(b1-6)[Gal(b1-3)]GalNAc
# Outline: as §1
# [22] = biological target: Neu5Ac(a2-8)Neu5Ac(a2-8)Neu5Ac
# Outline: as §1
# [23] = biological target: Neu5Ac9Ac(a2-3)Gal(b1-3)GlcNAc
# Outline: as §1
# [24] = biological target: Neu5Gc(a2-3)Gal(b1-4)GlcNAc
# Outline: as §1
# [25] = biological target: Neu5Gc(a2-6)Gal(b1-4)GlcNAc
# Outline: as §1
binder,measurement,setting,value
B1,glycan array binding signal (z-score),[1],-0.321
same,glycan array binding signal (z-score),[2],-0.4
same,glycan array binding signal (z-score),[3],-0.457
same,glycan array binding signal (z-score),[4],-0.307
same,glycan array binding signal (z-score),[5],4.98
same,glycan array binding signal (z-score),[6],0.023
same,glycan array binding signal (z-score),[7],-0.043
same,glycan array binding signal (z-score),[8],0.82
same,glycan array binding signal (z-score),[9],-0.667
same,glycan array binding signal (z-score),[10],0.527
same,glycan array binding signal (z-score),[11],-0.147
same,glycan array binding signal (z-score),[12],0.406
same,glycan array binding signal (z-score),[13],3.52
same,glycan array binding signal (z-score),[14],3.37
same,glycan array binding signal (z-score),[15],1.55
same,glycan array binding signal (z-score),[16],0.435
same,glycan array binding signal (z-score),[17],-0.471
same,glycan array binding signal (z-score),[18],4.31
same,glycan array binding signal (z-score),[19],4.26
same,glycan array binding signal (z-score),[20],4.82
same,glycan array binding signal (z-score),[21],-0.512
same,glycan array binding signal (z-score),[22],-0.117
same,glycan array binding signal (z-score),[23],0.017
same,glycan array binding signal (z-score),[24],-0.141
same,glycan array binding signal (z-score),[25],-0.606
